Over roughly 25,000 sequences, “ln(normalized median fluorescence intensity)” has its median near 6.7; the highest 2% begin near 10. The entries come from a sample that favours the highest values as a whole.

In the assay the test system is PfHDP1 homeodomain (GST-tagged). As to the kind of experiment: gcPBM binding intensity (ln(normalized median fluorescence intensity)); higher = stronger DNA binding. The gist of the method: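 DNA-binding domains from P. falciparum, fused to GST and produced in E. coli, were put on an Agilent 4 × 180k double-stranded probe array for 1 h in 1× PBS holding 1% milk, 0.2 mg/ml BSA, 0.5% salmon testes DNA and 0.03% Triton X-100. Probes were primer-extended, 36 bp long and drawn from intergenic genomic regions, with negative controls included. After Alexa488 anti-GST antibody detection and a 488 nm scan, binding intensity was set as the highest Masliner-normalised natural-log median intensity across replicate spots of either probe orientation.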
In the case of “ATATATATAAAATGTTGTACATATATATAAATAATA [XGTACX_site1661]”, the “gcPBM binding intensity (ln)” value is 6.15.

For the sequence “CATATAAATACATGCACACAAAAATATCAATACATT [CACACA_site2392]”, the “gcPBM binding intensity (ln)” value came out at 8.76. In the case of “ATTACATTTTTAATGCGTACTAAAAATGTATATAAG [XGTACX_site6384]” it was 6.6; in that of “TTCATATAATTCATCTGTACATATTGATAGTATGCA [XGTACX_site6386]”, 6.29. As for “GGATTTATTTTATATACACACATACCTATATTTATA [CACACA_site7084]”, the “gcPBM binding intensity (ln)” value was 6.84.

As for “TTTTTCATATTATACTTTTATATACATATATAAAAA [XGTACX_negctrl_site281]”, the “gcPBM binding intensity (ln)” value was determined as 6.49. In the case of “AAAGAAATGAAATATACACACATACCTATATACATA [CACACA_site7817]” it was 6.63; in that of “GTATGGCGTATCATATGTACTAAAAAAAAATAAAAA [XGTACX_site5101]”, 6.49. In the case of “TATGGTTTTAAAAAATGTACGCAAGTGCGTTAATTT [XGTACX_site3945]” it was 7.62; in that of “ACGCACGAAATAAATACATGCATATTGTAAAAATTA [TGCATGCA_site310]”, 8.99. As for “ATATATGTAATAAATAGTACACACACACATATATAT [XGTACX_site2817]”, the “gcPBM binding intensity (ln)” value was 7.35. In the case of “TTCCAAAAAGTTATTACACACATATGTGCACATATA [CACACA_site6465]” it was 11.2; in that of “CTATATAAAAAAATTGCACACATAAATATATACATA [CACACA_site8325]”, 9.87.

As to “ATATATATATATCAGAGTACATTCTTTAAAATATAT [XGTACX_site5915]”, the “gcPBM binding intensity (ln)” value turned out to be 8.7.

As to “TACTTATTATGAAACACACACCAAAACTACAGAATA [CACACA_site6265]”, the “gcPBM binding intensity (ln)” value worked out at 7.04. With “AATTTTATTACTTTTACACACCTATATATCATTCAT [CACACA_site7525]” the figure was 6.91; with “ATTATTACATATAATGCATGTGCATATATTTTTATA [TGCATGCA_site701]”, 11; with “TAAAATAAAAAGTTTACACACATATATAATTTTAAT [CACACA_site662]”, 6.24. In the case of “AATATATATGGACATGCATGGACATAATAATCTATT [TGCATGCA_site838]” it was 6.47; in that of “GATCAAAATTATAGAAGTACTTTATATAAATAAAAT [XGTACX_site8161]”, 6.41; in that of “ATTTATTTATACAAAGTGCAATATTTTGTTAAAGTC [GTGCAC_site9618]”, 8.15. In the case of “TTTTTTATTTATTGTTATACATCTTACTACTTATAA [GTGCAC_negctrl_site381]” it was 6.63; in that of CAATTTATTATATATGTGCACATATAATTTTACAAA, 10.4. For the sequence GAGGTACATTAATTAGTGCATTAAAATTTTTATCCT, the “gcPBM binding intensity (ln)” value was found to be 9.85. Turning to “TTTTATTTCTTTGCACCATTTTAAATACAAACAAAT [CACACA_negctrl_site1553]”, the “gcPBM binding intensity (ln)” value is 11. In the case of “TATGTGCACCCATATACACACACAAATACAATGATA [CACACA_site8295]” it was 10.7; in that of “ATCATTTTTAAAGGAACACACAAAAAAAATTAAAAT [CACACA_site4878]”, 6.76; in that of “AAATAAAATAATAAAACATGCAAAAATAATGATTTA [TGCATGCA_site415]”, 6.72. In the case of “AAAATCTAATATAATGCACACATAAAAAAAAAATCA [CACACA_site8871]” it was 10.4; in that of “GTTCATCACATATACACATGCATATTCTAATATGTA [TGCATGCA_site809]”, 7.25; in that of “TGTTAATAAAGGTGTACACAAAATAAAAAAAATTAT [CACACA_site4288]”, 7.2. In the case of “TTCTGCAGCAATGTTTTTTTTAAATATTTATATGGT [CACACA_negctrl_site1815]” it was 6.51; in that of “AAAAAAAAAAAAAAAAGTACACATCATTTTATGAAA [XGTACX_site1402]”, 6.41. Turning to “ATATCTTATAATACGGTGCACTTGACATGAACAACT [GTGCAC_site9987]”, the “gcPBM binding intensity (ln)” value was 10.3.

Regarding TAGGTACATAAATTGGTGCAAAGTGTACATATATAT, the “gcPBM binding intensity (ln)” value stood at 10.8.

In the case of “GTAGACTGAAACCACACACACATATATATATATATT [CACACA_site605]”, the “gcPBM binding intensity (ln)” value was 6.93. Turning to “CAAAACATTTTATCTACACACATATATAAATAAATA [CACACA_site3220]”, the “gcPBM binding intensity (ln)” value was found to be 6.36.

“CACATAAATAATTAAACACACATTGTTCTAGACAAT [CACACA_site2378]”: the “gcPBM binding intensity (ln)” value turned out to be 6.51. On to “GCACATATGAATATAATACACACTTGTATTATTAAT [CACACA_site1841]”, for which the “gcPBM binding intensity (ln)” value was 6.59. In the case of “TGTGTTCATCTATGCACACGCATATATATTATTGTT [CACACA_site5985]” it was 9.64; in that of “AATAAAATGGAATACGGTACACATAATCCTAAAATG [XGTACX_site926]”, 6.4.

Consider TCTTAAAATATATAGGTGCAAAAAAAAAAAAAAAAA, for which the “gcPBM binding intensity (ln)” value amounted to 8.62. With ATATCAAACTAGAATGTGCGCATGCATTCAAGTTTT the figure was 6.54; with “AAGAAAAGCATAGATGCACACATATATATATATATA [CACACA_site8675]”, 9.35; with AAAGGATTTATACTAGTGCAAAAATATAAAAATATA, 9.12. With TTTAACATTTCAGATGTGCACATTTTCCGAACCAGT the figure was 10.9; with “TAATTATCACATTGCACACACATTTCCTTTTACATT [CACACA_site3443]”, 9.61; with “CATATATGTTATATTTAACACACATATAAGGTACAT [CACACA_site8105]”, 6.51.

“AAAGTAAAAAAAAAAACATGCACATATTTACTTTAT [TGCATGCA_site849]”: the “gcPBM binding intensity (ln)” value turned out to be 7.94. In the case of AATTATTAGCGTGGTGTGCACAAAATTATGGACACA it was 9.8. For the sequence “GAATGTCTAATTTTGATGCACACTTTTGTGCAATTA [CACACA_site2902]”, the “gcPBM binding intensity (ln)” value was found to be 11.1. In the case of “AGTCTGAATAAAATTACACACATATACCTATAAATA [CACACA_site6929]” it was 6.4; in that of “ATAAAAAAATAAAACACACACATATAGATTATAGAT [CACACA_site7343]”, 7; in that of “TTATATATTTTTTGCACACCAAAAAAGAGAATATTC [CACACA_site2730]”, 10. With “AAATATAATATATGCACACATACATACATATATATA [CACACA_site104]” the figure was 10.3; with “AAATATCTACATATTTGTACATATTTATACATATTT [XGTACX_site6300]”, 6.12. In the case of “TATATACATATATATACACACATATATATATTTTAT [CACACA_site3788]” it was 6.65. With “TTTTTTTCTCTCTCTACACACAAGGTTTAATTTAAA [CACACA_site1690]”, the “gcPBM binding intensity (ln)” value came to 6.81. In the case of “AAAATTAAAAATAACACACACATATTTATATTTATA [CACACA_site7329]” it was 6.24. With “ATATTACCCATATATGCACACATTGTAGTTATTTAT [CACACA_site2636]” the figure was 9.18; with “GGCTTTTTTTAATATGCACACATATATTTTATATAT [CACACA_site8647]”, 10.2. In the case of “ACTAAACTTATATGTACACACATATAACATTAATTT [CACACA_site2258]” it was 6.67. For the sequence “TTGAAGAATAAATATGCACACATGCATATATTTTTA [CACACA_site5840]”, the “gcPBM binding intensity (ln)” value amounted to 9.33. With “TAATAAATCAAATGCACACACACAAAAAAAAAAAAA [CACACA_site161]” the figure was 10.

On to “TATATATATATATATGCACACATTTATACAATTTTA [CACACA_site2986]”, for which the “gcPBM binding intensity (ln)” value was found to be 10.2.

Turning to “CATGTGCATATTAAATGTACATATATACATATATAC [XGTACX_site857]”, the “gcPBM binding intensity (ln)” value came to 10.2. With “TTTTTTTTTTTTTATACACACATTAAAATAAAAAAG [CACACA_site3946]” the figure was 6.74; with “TATATATATATATATTGTACTTTATTTTATATATTC [XGTACX_site5697]”, 9.11; with “ATAATACAAAATACATGTACAAATATTTTTCATATT [XGTACX_site1721]”, 6.43. As for “ATCATCCAAGATCTTACACACATATTAAATAAATAA [CACACA_site1473]”, the “gcPBM binding intensity (ln)” value amounted to 6.66. On to “AATATTTTAATGCACACACACAAAAAAAAAAAAAAA [CACACA_site7374]”, for which the “gcPBM binding intensity (ln)” value came to 10.7. In the case of “TACATAAAATATATCACACATATAATATATATATAT [CACACA_site5834]” it was 8.54; in that of “TATATATATATATATATATATATATATATAATATTA [XGTACX_negctrl_site558]”, 9.37. As to “TCTTTCTTATTTTAATGATATTTATTCATTCCAGTT [CACACA_negctrl_site1679]”, the “gcPBM binding intensity (ln)” value was found to be 6.52. For the sequence “CAACTAACATATATTCAACACACATATACCTTCAAC [CACACA_site8988]”, the “gcPBM binding intensity (ln)” value is 6.43. Regarding “AAAAAAAATTAATTAGTGCAAAATATATACAAAATA [GTGCAC_site9762]”, the “gcPBM binding intensity (ln)” value amounted to 10.4.

On to “TTATGTCATAAATGCACACATATATAAATACAGATA [CACACA_site4959]”, for which the “gcPBM binding intensity (ln)” value is 10.3. For the sequence “TTTTGAAGTAACAAATAAATAAATAAATATATAAAA [GTGCAC_negctrl_site517]”, the “gcPBM binding intensity (ln)” value stood at 6.53. In the case of “TCATATAATATTTATATGCACACTTTTCTATATATA [CACACA_site4075]” it was 8.75. In the case of “ATATATATATATATATGTACATATTATTAATAATAT [XGTACX_site6667]” it was 9.32; in that of “TCATATGTATAAATTAGTACATATTTAATGGATATA [XGTACX_site3298]”, 6.26; in that of “AAAATTAACCGTAACACACACACATATAAATATGTA [CACACA_site7791]”, 6.55. In the case of “TTCCTCTTAATATGTGCACACTAAATTATAACATAA [CACACA_site3260]” it was 11.1; in that of “TATTTTATATAAAGGTGTACTTATACAAAAATATAT [XGTACX_site7435]”, 6.52; in that of “ATATATATATATATATGTACTTATTTATCGTATTAT [XGTACX_site3520]”, 9.59.

For the sequence “ATATCAACTGAATTGTATAGGCGATAAAAGAAAAAA [CACACA_negctrl_site1334]”, the “gcPBM binding intensity (ln)” value was 6.58.

As to “TATAAAAATATATATATATATATATATATATATATA [TGCATGCA_negctrl_site541]”, the “gcPBM binding intensity (ln)” value worked out at 9.32.

Take “GAAATGTGATAATATACACACACGCATATATATATA [CACACA_site4332]”: the “gcPBM binding intensity (ln)” value amounted to 8.82.

On to AAATGAATATTCATAGTGCAATATATAAATGAAAAT, for which the “gcPBM binding intensity (ln)” value is 9.5.

For the sequence “TTAAAAAAGAATTGTGCACACACAAAAAATGTTCAT [CACACA_site1102]”, the “gcPBM binding intensity (ln)” value stood at 10.6.
